The text below walks through data of PubChem BioAssay (NCI).

The panel holds about 83,000 compounds, 20% with a hit somewhere; the sample as a whole holds those more often.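 Method: cells in 96-well plates; compound added at one concentration; 48 h incubation; percent growth measured; values under 10 scored active.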 The source made the active and inactive calls.

In the test the test system is SF-295 CNS. Description: NCI-60 one-dose screen, 48 h (100 = growth as untreated, 0 = no growth, -100 = all killed). As to conditions: 10 µM unless noted.
Regarding `CCC(c1ccc(OC)cc1)C(CC)c1ccc(O)c(CN2CCCCC2)c1` (centres undefined), the growth is 78.9% (inactive). Take `COc1cccc(-c2nn(-c3ccccc3)cc2-c2ccnc(NCCNS(=O)(=O)c3ccc(Cl)cc3)c2)c1`: the growth was 21.7% (inactive). Take `O=S(=O)(NCCNc1cc(-c2cn(-c3ccccc3)nc2-c2cccc(O)c2)ccn1)c1ccc(C(F)(F)F)cc1`: the growth was 38.6% (inactive). For `Cc1cc(C)c(NC(=O)c2sc3nc4c(cc3c2N)CCCC4)c(C)c1`, the growth was 29.2% (inactive). On to `C=C1C(=O)O[C@H]2[C@H]1CC/C(Cn1cc(-c3ccc(OC)cc3)nn1)=C\CC[C@@]1(C)O[C@@H]21`, for which the growth is 88.8% (inactive). Consider `COC(=O)[C@]12CC[C@@H](C)[C@H](C)[C@@H]1C1=CC[C@@H]3[C@@]4(C)C[C@@H](OC(C)=O)[C@H](OC(C)=O)[C@@](C)(COC(C)=O)[C@@H]4[C@H](O)C[C@@]3(C)[C@]1(C)CC2`, for which the growth is 7.96% (active).

As to `COc1cccc(-c2nn(-c3ccccc3)cc2-c2ccnc(NCCCNS(=O)(=O)c3ccc(Cl)cc3)c2)c1`, the growth is 24.2% (inactive). The result for `O=S(=O)(NCCNc1cc(-c2cn(-c3ccccc3)nc2-c2cccc(O)c2)ccn1)c1ccc(F)cc1` reads 10.4% (inactive). On to `COc1cccc(-c2nn(-c3ccccc3)cc2-c2ccnc(NCCCNS(=O)(=O)c3cccc(F)c3)c2)c1`, for which the growth was 7.99% (active). In the case of `COc1ccc(/C=C/C(=O)NCC(C)O)cc1` (centres undefined), the growth was 99.7% (inactive). Take `CSc1ccc(N(C)c2nc(C)nc3c2CCC3)cc1`: the growth was 14.3% (inactive). As to `O=C1CCN2C(=O)Nc3ccccc3C2C1` (centres undefined), the growth is 97.5% (inactive). For `Clc1ccc(Cn2cc(-c3nc4ccc(Br)nc4n3Cc3ccc(Cl)cc3)c3cccnc32)cc1`, the growth is 83.9% (inactive).

As to `COC(=O)[C@]12CC[C@@H](C)[C@H](C)[C@@H]1C1=CC[C@@H]3[C@@]4(C)C[C@@H](OC(C)=O)[C@H](O)[C@@](C)(COC(C)=O)[C@@H]4[C@H](O)C[C@@]3(C)[C@]1(C)CC2`, the growth was -91.8% (active).
